These results are taken from ChEMBL document CHEMBL3988442, “University of Dundee, Small-Polar-MMV Screening Library” (2021).

Each structure is given as a SMILES string. For some of these results: Results with a measured potency or affinity are listed apart.

Design in all cases: scale not given: direction of the effect not stated beside the values
The target in assay [1] is Protein translocase subunit SecA (Escherichia coli (strain K12)) (UniProt P10408). The experiment in a line: Assay to Identify E. coli SecA ATPase Inhibitors. The class given is functional. The following applies: 30 µM.
In assay [2] the target is T1, Ubiquitin-activating enzyme e1, putative (Leishmania donovani (strain BPK282A1)) (UniProt E9BSI1).
T1 sequence (whole entry): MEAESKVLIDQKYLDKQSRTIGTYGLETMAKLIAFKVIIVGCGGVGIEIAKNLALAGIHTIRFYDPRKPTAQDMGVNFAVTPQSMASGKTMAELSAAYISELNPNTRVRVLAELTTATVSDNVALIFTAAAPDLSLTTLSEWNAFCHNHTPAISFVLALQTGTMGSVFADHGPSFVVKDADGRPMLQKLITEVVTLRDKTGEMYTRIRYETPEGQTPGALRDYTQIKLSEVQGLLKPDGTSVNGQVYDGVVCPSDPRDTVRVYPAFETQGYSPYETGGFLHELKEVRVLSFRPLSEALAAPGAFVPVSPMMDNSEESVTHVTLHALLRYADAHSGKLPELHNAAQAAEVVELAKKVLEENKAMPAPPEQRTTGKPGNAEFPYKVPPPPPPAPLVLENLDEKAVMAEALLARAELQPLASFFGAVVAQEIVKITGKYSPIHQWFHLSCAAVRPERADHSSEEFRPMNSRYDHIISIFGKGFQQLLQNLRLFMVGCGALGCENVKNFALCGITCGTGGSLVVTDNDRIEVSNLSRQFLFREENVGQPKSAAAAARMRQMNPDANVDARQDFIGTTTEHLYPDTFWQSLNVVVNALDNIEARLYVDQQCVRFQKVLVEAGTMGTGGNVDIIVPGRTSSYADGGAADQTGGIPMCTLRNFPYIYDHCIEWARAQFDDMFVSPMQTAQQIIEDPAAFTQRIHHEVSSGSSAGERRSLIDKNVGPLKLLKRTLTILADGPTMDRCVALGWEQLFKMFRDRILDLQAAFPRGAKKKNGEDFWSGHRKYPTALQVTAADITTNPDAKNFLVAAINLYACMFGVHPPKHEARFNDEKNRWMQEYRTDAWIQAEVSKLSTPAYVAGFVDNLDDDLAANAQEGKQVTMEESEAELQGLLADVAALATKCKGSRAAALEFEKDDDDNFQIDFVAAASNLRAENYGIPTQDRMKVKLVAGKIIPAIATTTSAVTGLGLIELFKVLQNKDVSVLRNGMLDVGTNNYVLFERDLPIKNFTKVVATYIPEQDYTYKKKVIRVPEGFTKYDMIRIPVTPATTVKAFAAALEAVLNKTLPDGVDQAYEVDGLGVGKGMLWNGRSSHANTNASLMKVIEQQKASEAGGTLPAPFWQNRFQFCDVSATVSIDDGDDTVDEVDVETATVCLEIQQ
The experiment in a line: Leishmania donovani Ubiquitin Activating Enzyme (LdE1). To be noted: 30 µM. The class given is functional.

Assay [3] has as its target AMP-activated protein kinase, AMPK (Homo sapiens) (UniProt P54646+O43741+P54619+Q9UGJ0+Q9Y478+Q13131+Q9UGI9). Briefly: AMP-dependent Kinase enzyme assay. An in vitro enzyme assay that detects ADP turnover that is directly proportional to AMPK activity. This uses naive AMPK that is activated during the assay with MK-8722. The class given is functional. To be noted: 30 µM.

Assay [4] addresses Sialic acid-binding Ig-like lectin 9 (Homo sapiens) (UniProt Q9Y336). Briefly: Hs-Siglec9 ALPHAscreen SOP 20170721. To be noted: 10 µM. A general note: In Alpha technology, singlet oxygen from a donor bead excites a nearby acceptor bead.
The test system of the next assay is Trypanosoma cruzi. The experiment in a line: Trypanosoma cruzi phosphomannomutase and mannose-1-phosphate guanylyltransferase assay. The class given is functional. To be noted: 10 µM.
In assay [5] the target is T2, Arginase-2, mitochondrial (Homo sapiens) (UniProt P78540).
T2 sequence (whole entry): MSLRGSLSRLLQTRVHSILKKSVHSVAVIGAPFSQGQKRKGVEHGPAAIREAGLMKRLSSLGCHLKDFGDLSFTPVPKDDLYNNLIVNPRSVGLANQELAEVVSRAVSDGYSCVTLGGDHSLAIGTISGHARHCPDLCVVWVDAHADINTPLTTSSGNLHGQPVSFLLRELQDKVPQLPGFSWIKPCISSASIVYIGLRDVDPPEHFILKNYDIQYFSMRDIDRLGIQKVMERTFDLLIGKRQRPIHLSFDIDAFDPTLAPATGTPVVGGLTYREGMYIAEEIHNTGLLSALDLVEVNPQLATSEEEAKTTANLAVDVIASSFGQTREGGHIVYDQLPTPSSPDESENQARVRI
Briefly: in vitro enzyme assay to detect the production of urea directly proportional to the activity of Arginase II. Also: in the data most compounds retested in dose-response had high values. The class given is functional. To be noted: 33.3 µM.

The target in assay [6] is T3, Proteasome subunit beta (Trypanosoma cruzi) (UniProt O96673).
T3 sequence (whole entry): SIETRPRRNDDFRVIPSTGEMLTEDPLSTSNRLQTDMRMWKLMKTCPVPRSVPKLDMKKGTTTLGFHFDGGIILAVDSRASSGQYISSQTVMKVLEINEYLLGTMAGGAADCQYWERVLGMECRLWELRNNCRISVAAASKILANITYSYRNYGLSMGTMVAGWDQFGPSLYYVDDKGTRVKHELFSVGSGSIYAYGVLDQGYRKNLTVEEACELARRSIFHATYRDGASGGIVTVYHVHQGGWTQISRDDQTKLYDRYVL
Briefly: Trypanosoma cruzi proteasome chymotrypsin-like activity (TcProtChymo) assay. Also: in the data most compounds retested in dose-response had high values. It counts as functional. The following applies: 9.37 µM.

Another assay is filed under the species Homo sapiens. The experiment in a line: To identify inhibition of the IFN signalling (Jak-Stat) pathway via expression of an eGFP reporter gene under the control of an IFN-stimulated response element (ISRE) containing MxA promoter. To be noted: 30 µM. The class given is functional. In general terms: Reporter assays use an easily measured gene product as a stand-in for the process of interest.

The target in assay [7] is T4, Tyrosyl-tRNA synthetase, putative (Trypanosoma cruzi (strain CL Brener)) (UniProt Q4DSP6).
T4 sequence (whole entry): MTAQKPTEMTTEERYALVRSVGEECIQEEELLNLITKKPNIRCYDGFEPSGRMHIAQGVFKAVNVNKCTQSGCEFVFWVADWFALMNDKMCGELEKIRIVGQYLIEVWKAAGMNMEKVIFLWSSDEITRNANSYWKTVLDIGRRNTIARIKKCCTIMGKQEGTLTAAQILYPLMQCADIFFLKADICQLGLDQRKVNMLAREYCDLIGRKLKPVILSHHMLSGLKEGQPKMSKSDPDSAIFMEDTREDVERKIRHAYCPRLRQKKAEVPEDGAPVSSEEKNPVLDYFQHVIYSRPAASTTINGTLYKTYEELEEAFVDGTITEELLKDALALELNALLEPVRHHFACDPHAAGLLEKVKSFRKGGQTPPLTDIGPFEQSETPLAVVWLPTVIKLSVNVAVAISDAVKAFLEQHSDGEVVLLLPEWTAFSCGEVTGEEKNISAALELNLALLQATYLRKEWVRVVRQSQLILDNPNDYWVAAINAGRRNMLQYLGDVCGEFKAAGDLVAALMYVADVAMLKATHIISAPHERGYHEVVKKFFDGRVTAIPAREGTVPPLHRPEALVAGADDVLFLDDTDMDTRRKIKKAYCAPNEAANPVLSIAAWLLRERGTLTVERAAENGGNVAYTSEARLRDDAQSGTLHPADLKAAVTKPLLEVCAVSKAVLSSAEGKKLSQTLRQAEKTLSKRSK
The experiment in a line: Trypanosoma cruzi tyrosyl tRNA synthetase (TcYRS) _High Tyrosine SOP. Also: in the data most compounds retested in dose-response had high values. It counts as functional. The following applies: 30 µM.

For assay [8], the target named is T4, Tyrosyl-tRNA synthetase, putative (Trypanosoma cruzi (strain CL Brener)). The experiment in a line: Trypanosoma cruzi tyrosyl tRNA synthetase (TcYRS) SOP. It counts as functional. To be noted: 30 µM.
Assay [9] concerns the target Chromo domain-containing protein 1 (Saccharomyces cerevisiae (strain ATCC 204508 / S288c) (Baker's yeast)) (UniProt P32657). The experiment in a line: ScCHD-1 Enzyme Inhibition Assay. Also: in the data most compounds retested in dose-response had high values. The class given is functional. To be noted: 30 µM.

Sequence of Sialic acid-binding Ig-like lectin 9 (Homo sapiens) (Q9Y336 whole entry): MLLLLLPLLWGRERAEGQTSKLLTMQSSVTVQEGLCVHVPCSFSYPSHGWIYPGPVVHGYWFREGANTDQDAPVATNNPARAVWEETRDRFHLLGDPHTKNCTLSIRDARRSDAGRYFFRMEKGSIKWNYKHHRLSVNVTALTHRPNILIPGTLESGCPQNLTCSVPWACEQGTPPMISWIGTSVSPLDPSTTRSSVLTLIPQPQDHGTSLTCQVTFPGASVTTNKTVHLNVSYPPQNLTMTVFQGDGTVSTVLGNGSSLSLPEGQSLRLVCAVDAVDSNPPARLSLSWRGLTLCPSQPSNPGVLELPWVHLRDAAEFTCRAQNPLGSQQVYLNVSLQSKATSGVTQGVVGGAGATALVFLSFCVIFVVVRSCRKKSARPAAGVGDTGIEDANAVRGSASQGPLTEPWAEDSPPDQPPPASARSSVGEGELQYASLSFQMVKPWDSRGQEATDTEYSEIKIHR
Sequence of Chromo domain-containing protein 1 (Saccharomyces cerevisiae (strain ATCC 204508 / S288c) (Baker's yeast)) (P32657 whole entry, the tested form may be a part): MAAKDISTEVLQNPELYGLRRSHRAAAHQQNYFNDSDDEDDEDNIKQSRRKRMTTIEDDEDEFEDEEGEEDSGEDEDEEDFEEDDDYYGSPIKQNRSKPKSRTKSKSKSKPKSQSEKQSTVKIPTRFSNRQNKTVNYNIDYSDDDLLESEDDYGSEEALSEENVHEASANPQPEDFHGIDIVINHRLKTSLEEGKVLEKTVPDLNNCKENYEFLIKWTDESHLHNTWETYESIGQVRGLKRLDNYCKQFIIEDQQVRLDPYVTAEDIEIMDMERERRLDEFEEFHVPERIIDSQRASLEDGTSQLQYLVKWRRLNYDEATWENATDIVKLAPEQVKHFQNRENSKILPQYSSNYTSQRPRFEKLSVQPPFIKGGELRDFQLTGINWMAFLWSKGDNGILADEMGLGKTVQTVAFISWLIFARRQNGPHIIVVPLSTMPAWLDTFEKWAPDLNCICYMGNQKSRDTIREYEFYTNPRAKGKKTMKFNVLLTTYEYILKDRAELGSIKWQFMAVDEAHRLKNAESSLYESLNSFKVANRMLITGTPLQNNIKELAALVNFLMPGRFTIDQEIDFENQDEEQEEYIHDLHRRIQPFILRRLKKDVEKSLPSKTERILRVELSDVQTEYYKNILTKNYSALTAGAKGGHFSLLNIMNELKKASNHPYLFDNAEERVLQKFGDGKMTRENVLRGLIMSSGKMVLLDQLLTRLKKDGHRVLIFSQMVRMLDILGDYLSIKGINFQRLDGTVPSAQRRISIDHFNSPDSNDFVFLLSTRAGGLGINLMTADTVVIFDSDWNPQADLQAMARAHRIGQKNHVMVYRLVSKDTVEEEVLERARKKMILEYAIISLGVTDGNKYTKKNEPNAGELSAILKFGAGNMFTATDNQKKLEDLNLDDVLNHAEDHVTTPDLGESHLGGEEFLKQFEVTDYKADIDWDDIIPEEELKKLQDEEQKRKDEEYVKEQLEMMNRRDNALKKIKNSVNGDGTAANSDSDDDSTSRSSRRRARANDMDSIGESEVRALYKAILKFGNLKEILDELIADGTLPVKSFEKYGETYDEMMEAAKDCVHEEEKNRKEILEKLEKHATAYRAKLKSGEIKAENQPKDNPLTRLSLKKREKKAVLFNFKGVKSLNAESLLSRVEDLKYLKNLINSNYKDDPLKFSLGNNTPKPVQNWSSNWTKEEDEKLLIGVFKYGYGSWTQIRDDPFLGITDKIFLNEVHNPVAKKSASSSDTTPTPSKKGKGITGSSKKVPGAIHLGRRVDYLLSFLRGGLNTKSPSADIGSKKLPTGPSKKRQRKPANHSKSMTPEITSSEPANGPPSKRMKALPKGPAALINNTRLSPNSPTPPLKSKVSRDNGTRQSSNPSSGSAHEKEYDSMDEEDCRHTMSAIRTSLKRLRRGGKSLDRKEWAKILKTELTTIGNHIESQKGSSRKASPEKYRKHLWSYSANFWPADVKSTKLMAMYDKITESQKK
Sequence of Protein translocase subunit SecA (Escherichia coli (strain K12)) (P10408 whole entry): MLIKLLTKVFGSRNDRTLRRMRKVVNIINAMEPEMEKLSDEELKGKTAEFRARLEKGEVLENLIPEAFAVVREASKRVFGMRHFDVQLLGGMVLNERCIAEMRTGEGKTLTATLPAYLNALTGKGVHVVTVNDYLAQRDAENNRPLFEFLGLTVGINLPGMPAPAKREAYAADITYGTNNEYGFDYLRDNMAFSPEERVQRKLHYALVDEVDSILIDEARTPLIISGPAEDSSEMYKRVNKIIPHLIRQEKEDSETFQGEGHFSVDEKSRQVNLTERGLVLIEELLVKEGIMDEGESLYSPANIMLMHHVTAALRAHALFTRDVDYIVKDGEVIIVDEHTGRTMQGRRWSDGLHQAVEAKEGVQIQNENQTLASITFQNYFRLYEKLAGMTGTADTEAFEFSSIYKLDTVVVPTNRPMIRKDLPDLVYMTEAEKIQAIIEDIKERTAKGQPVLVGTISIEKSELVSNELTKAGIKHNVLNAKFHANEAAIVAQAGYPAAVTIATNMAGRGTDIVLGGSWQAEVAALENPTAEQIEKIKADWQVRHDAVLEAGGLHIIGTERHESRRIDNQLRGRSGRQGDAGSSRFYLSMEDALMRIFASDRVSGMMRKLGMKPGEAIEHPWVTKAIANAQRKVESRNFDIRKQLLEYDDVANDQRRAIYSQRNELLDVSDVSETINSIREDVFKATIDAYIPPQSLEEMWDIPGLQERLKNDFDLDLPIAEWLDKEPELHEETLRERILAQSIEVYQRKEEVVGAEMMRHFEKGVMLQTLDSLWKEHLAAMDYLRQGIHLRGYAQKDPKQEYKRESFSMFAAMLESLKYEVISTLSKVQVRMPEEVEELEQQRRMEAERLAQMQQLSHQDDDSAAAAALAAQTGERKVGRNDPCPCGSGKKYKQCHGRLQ

On to `O=C(CCC1CCCC1)NCCn1nc(C2CCNC2)c2nccnc21` (stereo unspecified), for which the Percent Effect in assay [1] was -2.79%; in [2], 12.2%; in assay [3], -13.6%; in assay [4], -8.06%; in the assay on Trypanosoma cruzi, -6.52%; in [5] it was -5.34%. Besides, the Percent Effect was 17.6% in assay [6]; 23.6% in the assay filed under Homo sapiens; -3.23% in assay [7]; -3.9% in assay [8]; -19.5% in assay [9].

On to `Cc1nnc(NCc2cccnc2N(C)C)c(C#N)c1C`, for which the Percent Effect in assay [1] is -0.868%; in [2] it was -5.41%; in assay [3], -22.1%; in assay [4], 9.49%; in the assay with Trypanosoma cruzi, 2.88%; in assay [5], -4.25%. Moreover, the Percent Effect in [6] is -2.87%; in the assay listed under Homo sapiens, 6.79%; in [7], 2.97%; in assay [8], 6.1%; in assay [9], 0.273%.

`Cc1cc(C(C)NC(=O)N2CCC(n3cncn3)CC2)c(C)s1` (stereo unspecified): the Percent Effect in [1] was -4.4%; in [2] it was 7.59%; in [3] it was -0.225%; in assay [4], 9.65%; with Trypanosoma cruzi, 1.23%; in [5], -2.28%. In addition, the Percent Effect in assay [6] was -4.01%; in the assay listed under Homo sapiens, 3.67%; in assay [7], 1.48%; in assay [8], 3.8%; in [9] it was -3.57%.

Consider `CCC(O)CNC(=O)C1(N(C)Cc2ccccc2)Cc2ccccc2C1` (stereo unspecified), for which the Percent Effect in assay [1] is -4.2%; in [2], 2.67%; in [3], 3.26%; in assay [4], -1.75%; in the assay with Trypanosoma cruzi, -2.63%; in assay [5] it was 3.12%. Also, the Percent Effect in assay [6] is 8.72%; in the assay filed under Homo sapiens, -26.6%; in assay [7] it was 1.64%; in assay [8] it was 8.64%; in assay [9] it was -5.97%.

In the case of `CC(C)OCC(=O)N1CCCN(Cc2ccc(C#N)cc2)CC1`, the Percent Effect in assay [1] is -2.63%; in [2] it was 13.2%; in assay [3] it was 4.09%; in assay [4], 11.3%; in the assay on Trypanosoma cruzi, 0.94%; in assay [5], 2.68%. In addition, the Percent Effect in assay [6] was 10.2%; in the assay listed under Homo sapiens, -2.84%; in [7], 8.33%; in assay [8], 17.1%; in [9], -8.3%.

`Cn1ncc2c(=O)[nH]c(CN(Cc3cccc(F)c3)C3CC3)nc21`: the Percent Effect in assay [1] was -4.78%; in assay [2], 15.6%; in assay [3], 1.73%; in assay [4], -0.0963%; with Trypanosoma cruzi, 8.05%; in assay [5], 3.92%. Moreover, the Percent Effect in assay [6] was 16.1%; in the assay listed under Homo sapiens, -5.95%; in assay [7], 8.74%; in assay [8], 24.4%; in [9], -7.35%.

Consider `CC(C)Cc1cc(C(=O)N2CCCC(n3cncn3)C2)[nH]n1` (stereo unspecified), for which the Percent Effect in assay [1] is -1.38%; in assay [2], 11.4%; in [3], 6.88%; in assay [4], -0.206%; in the assay with Trypanosoma cruzi, 1.33%; in assay [5], 10.1%. Moreover, the Percent Effect in assay [6] was 2.4%; in the assay listed under Homo sapiens, 0.485%; in assay [7], 5.21%; in [8] it was 12.7%; in assay [9], -22.3%.

Turning to `CCc1[nH]ncc1C(=O)N1CCCN(Cc2cnn(C)c2)CC1`, the Percent Effect in assay [1] was 0.347%; in [2] it was 15.6%; in [3], 6.03%; in [4], -6.37%; in the assay on Trypanosoma cruzi it was -0.0979%; in assay [5], 5.68%. Besides, the Percent Effect was 8% in assay [6]; 21.9% in the assay listed under Homo sapiens; 5.71% in assay [7]; 18.8% in [8]; -17.9% in assay [9].

In the case of `Cc1ccc(CC(=O)N2CCOC(c3nc(C(C)(C)C)n[nH]3)C2)cn1` (stereo unspecified), the Percent Effect in [1] is -3.58%; in assay [2] it was 12.5%; in assay [3], -9.66%; in assay [4] it was 13.3%; with Trypanosoma cruzi, 4.76%; in [5], -0.442%. Besides, the Percent Effect in [6] was 7.72%; in the assay listed under Homo sapiens, 2.71%; in assay [7], 3.16%; in assay [8], 5.13%; in [9] it was -2.81%.

With `O=C(CC1CC1)NCc1cn2c(n1)CN(CC1CC1)CC2`, the Percent Effect in assay [1] was -3.1%; in assay [2] it was 13.3%; in [3], 16.6%; in [4], -9.15%; in the assay on Trypanosoma cruzi it was -3.54%; in assay [5] it was 1.63%. For the same compound, the Percent Effect is 10.7% in assay [6]; 3.1% in the assay listed under Homo sapiens; -3.19% in assay [7]; 8.97% in assay [8]; -5.22% in assay [9].

`CC(C)c1ncc2c(n1)CN(Cc1cccc(C#N)c1)CC2`: the Percent Effect in assay [1] is -3.01%; in assay [2], 0%; in [3], -28.8%; in assay [4], 8.37%; in the assay with Trypanosoma cruzi it was 4.89%; in assay [5], 3.06%. Also, the Percent Effect is 5.01% in [6]; -9.04% in the assay filed under Homo sapiens; 5.39% in assay [7]; 4.88% in assay [8]; 2.88% in assay [9].
